“And” between values parts separate entries of the source, which are not always exact repeats. Equal values may be shown once. Results filed as inconclusive are left out. The source made the active and inactive calls. The call rests on the fitted dose curve; in most records, active means well fitted inhibition curve with a large enough effect; inconclusive means small, poorly fitted or top-dose-only effect; inactive means flat fitted curve, though single readings scatter.
These compounds were tested on CP194 (assay: qHTS profiling for inhibitors of Plasmodium falciparum proliferation (AID 504749; further: nearly all actives have a fitted effect of over 60% in size;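 on activity, negative = inhibition: 0% = DMSO vehicle and full inhibition = artemisinin control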)). Conditions: P. falciparum in erythrocytes, SYBR Green DNA, 72 h; series mostly up to 28.7 µM; activity, negative = inhibition: at the top concentration.
Method in brief: (§1)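 P. falciparum-infected erythrocytes (0.3% parasitemia, 2.5% hematocrit final) were exposed to compounds for 72 h at 37 C in 5% CO2, then lysed with SYBR Green buffer overnight at room temperature; parasite DNA fluorescence was normalized to artemisinin and DMSO controls.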
Potency means the concentration at half of the fitted maximal effect.

Structure (SMILES) | activity, negative = inhibition | Potency
CCC1(c2ccccc2)CCC(=O)NC1=O (stereo not drawn) | -0.586% (inactive) | 
C[N+]1(CCC(C(N)=O)(c2ccccc2)c2ccccc2)CCCCC1 | 0.268% (inactive) | 
CCC(=O)O[C@H]1CC[C@H]2[C@@H]3CCC4=CC(=O)CC[C@]4(C)[C@H]3CC[C@]12C | 7.38% [at 12.8 µM] (inactive) | 
OC(c1ccccc1)(c1ccccc1)C1CCNCC1 | -0.527% [at 12.8 µM] (inactive) | 
CC(C)[N+](C)(CCC(C(N)=O)(c1ccccc1)c1ccccc1)C(C)C | 4.86% [at 12.8 µM] (inactive) | 
Cc1ncc2n1-c1ccc(Cl)cc1C(c1ccccc1F)=NC2 | -1.43% (inactive) | 
Cc1ccc(N=CN(C)C=Nc2ccc(C)cc2C)c(C)c1 | -0.238% (inactive) | 
CC(C)NCC(O)c1ccc(N)c(C#N)c1 (stereo not drawn) | 0.334% (inactive) | 
CNC(=O)Oc1cccc2ccccc12 | 0.534% (inactive) | 
CCNc1nc(Cl)nc(NCC)n1 | -0.194% (inactive) | 
CC[n+]1c(-c2ccccc2)c2cc(N)ccc2c2ccc(N)cc21 |  | 269 nM (active) and 1.2 µM (active)
CCCCCCCCCCCC[N+](C)(C)CCOc1ccccc1 |  | 15.1 µM (active)
CCOC(=O)NC(O)C(Cl)(Cl)Cl (stereo not drawn) | 1.72% (inactive) | 
CCN(Cc1ccc(Cl)nc1)/C(=C/[N+](=O)[O-])NC | -4.51% (inactive) | 
C[C@H]1C(=O)O[C@@H]2CCN3CC=C(COC(=O)[C@](C)(O)[C@]1(C)O)[C@H]23 | 2.94% (inactive) | 
Oc1c(Br)cc(Br)cc1Br | -20.5% (inactive) | 

Structure (SMILES) | activity, negative = inhibition | Potency
C[C@]12CC[C@H]3[C@@H](CC=C4C[C@@H](O)CC[C@@]43C)[C@@H]1CC[C@@H]2O | 1.64% (inactive) | 
COP(=O)(OC)C(O)C(Cl)(Cl)Cl (stereo not drawn) | -7.71% (inactive) | 
CCN(CC)C(C)C(=O)c1ccccc1 (stereo not drawn) | -0.44% (inactive) | 
COP(=O)(OC)OC=C(Cl)Cl | -0.0389% (inactive) | 
CNC(=O)NC(O)C(Cl)(Cl)Cl (stereo not drawn) | 1.25% (inactive) | 
NC(=O)CN1CCCC1=O | 0.961% [at 12.8 µM] (inactive) | 
CCC1(CC)C(=O)NC(=O)NC1=O | -0.653% (inactive) | 
O=c1n(Cl)c(=O)n(Cl)c(=O)n1Cl | -0.974% (inactive) | 
CC(C)C(Br)C(=O)NC(N)=O (stereo not drawn) | -5.08% (inactive) | 
CN(C)C(=S)SSC(=S)N(C)C |  | 3.38 µM (active)
COP(=S)(OC)Oc1ccc(Sc2ccc(OP(=S)(OC)OC)cc2)cc1 | -1.43% (inactive) | 
NCc1cccnc1 | -0.604% (inactive) | 
COc1ccc(C(=O)N2CCCC2=O)cc1 | -8.96% (inactive) | 
c1ccc2nc(N3CCNCC3)ccc2c1 | 7.48% (inactive) | 
CC(C)(C)OC(=O)c1ncn2c1[C@@H]1CCCN1C(=O)c1c(Br)cccc1-2 | -14% (inactive) | 

Each compound was assayed on CP201 in the same assay as above. Conditions: P. falciparum in erythrocytes, SYBR Green DNA, 72 h; series mostly up to 28.7 µM; activity, negative = inhibition: at the top concentration.
Method in brief: as §1

Structure (SMILES) | activity, negative = inhibition | Potency
CCC1(c2ccccc2)CCC(=O)NC1=O (stereo not drawn) | -4.69% (inactive) | 
C[N+]1(CCC(C(N)=O)(c2ccccc2)c2ccccc2)CCCCC1 | 5.18% (inactive) | 
CCC(=O)O[C@H]1CC[C@H]2[C@@H]3CCC4=CC(=O)CC[C@]4(C)[C@H]3CC[C@]12C | -4.98% [at 12.8 µM] (inactive) | 
OC(c1ccccc1)(c1ccccc1)C1CCNCC1 | -3.09% [at 12.8 µM] (inactive) | 
CC(C)[N+](C)(CCC(C(N)=O)(c1ccccc1)c1ccccc1)C(C)C | -2.14% [at 12.8 µM] (inactive) | 
Cc1ncc2n1-c1ccc(Cl)cc1C(c1ccccc1F)=NC2 | 7.43% (inactive) | 
Cc1ccc(N=CN(C)C=Nc2ccc(C)cc2C)c(C)c1 | 0.187% (inactive) | 
CC(C)NCC(O)c1ccc(N)c(C#N)c1 (stereo not drawn) | 11.1% (inactive) | 
CNC(=O)Oc1cccc2ccccc12 | -5.62% (inactive) | 
CCNc1nc(Cl)nc(NCC)n1 | -1.71% (inactive) | 
CC[n+]1c(-c2ccccc2)c2cc(N)ccc2c2ccc(N)cc21 |  | 379 nM (active) and 1.35 µM (active)
CCCCCCCCCCCC[N+](C)(C)CCOc1ccccc1 |  | 10.7 µM (active)
CCOC(=O)NC(O)C(Cl)(Cl)Cl (stereo not drawn) | -2.6% (inactive) | 
CCN(Cc1ccc(Cl)nc1)/C(=C/[N+](=O)[O-])NC | -0.552% (inactive) | 
C[C@H]1C(=O)O[C@@H]2CCN3CC=C(COC(=O)[C@](C)(O)[C@]1(C)O)[C@H]23 | 1.64% (inactive) | 
Oc1c(Br)cc(Br)cc1Br | -0.75% (inactive) | 

Structure (SMILES) | activity, negative = inhibition | Potency
C[C@]12CC[C@H]3[C@@H](CC=C4C[C@@H](O)CC[C@@]43C)[C@@H]1CC[C@@H]2O | 0.542% (inactive) | 
COP(=O)(OC)C(O)C(Cl)(Cl)Cl (stereo not drawn) | -1.66% (inactive) | 
CCN(CC)C(C)C(=O)c1ccccc1 (stereo not drawn) | -1.39% (inactive) | 
COP(=O)(OC)OC=C(Cl)Cl | -4.58% (inactive) | 
CNC(=O)NC(O)C(Cl)(Cl)Cl (stereo not drawn) | -7.43% (inactive) | 
NC(=O)CN1CCCC1=O | 3.62% [at 12.8 µM] (inactive) | 
CCC1(CC)C(=O)NC(=O)NC1=O | -2.98% (inactive) | 
O=c1n(Cl)c(=O)n(Cl)c(=O)n1Cl | -1.18% (inactive) | 
CC(C)C(Br)C(=O)NC(N)=O (stereo not drawn) | -6.31% (inactive) | 
CN(C)C(=S)SSC(=S)N(C)C |  | 4.26 µM (active)
COP(=S)(OC)Oc1ccc(Sc2ccc(OP(=S)(OC)OC)cc2)cc1 | -5.23% (inactive) | 
NCc1cccnc1 | 7.72% (inactive) | 
COc1ccc(C(=O)N2CCCC2=O)cc1 | -10% (inactive) | 
c1ccc2nc(N3CCNCC3)ccc2c1 | 3.18% (inactive) | 
CC(C)(C)OC(=O)c1ncn2c1[C@@H]1CCCN1C(=O)c1c(Br)cccc1-2 | 1.53% (inactive) | 

The compounds below were run on CP203 in the same assay as above. Conditions: P. falciparum in erythrocytes, SYBR Green DNA, 72 h; series mostly up to 28.7 µM; activity, negative = inhibition: at the top concentration.
Method in brief: as §1

Structure (SMILES) | activity, negative = inhibition | Potency
CCC1(c2ccccc2)CCC(=O)NC1=O (stereo not drawn) | -7.34% (inactive) | 
C[N+]1(CCC(C(N)=O)(c2ccccc2)c2ccccc2)CCCCC1 | 1.42% (inactive) | 
CCC(=O)O[C@H]1CC[C@H]2[C@@H]3CCC4=CC(=O)CC[C@]4(C)[C@H]3CC[C@]12C | 1.42% [at 12.8 µM] (inactive) | 
OC(c1ccccc1)(c1ccccc1)C1CCNCC1 | -8.79% [at 12.8 µM] (inactive) | 
CC(C)[N+](C)(CCC(C(N)=O)(c1ccccc1)c1ccccc1)C(C)C | 4% [at 12.8 µM] (inactive) | 
Cc1ncc2n1-c1ccc(Cl)cc1C(c1ccccc1F)=NC2 | 20.6% (inactive) | 
Cc1ccc(N=CN(C)C=Nc2ccc(C)cc2C)c(C)c1 | 8.06% (inactive) | 
CC(C)NCC(O)c1ccc(N)c(C#N)c1 (stereo not drawn) | -5.58% (inactive) | 
CNC(=O)Oc1cccc2ccccc12 | -9.52% (inactive) | 
CCNc1nc(Cl)nc(NCC)n1 | 1.17% (inactive) | 
CC[n+]1c(-c2ccccc2)c2cc(N)ccc2c2ccc(N)cc21 |  | 213 nM (active) and 675 nM (active)
CCCCCCCCCCCC[N+](C)(C)CCOc1ccccc1 |  | 10.7 µM (active)
CCOC(=O)NC(O)C(Cl)(Cl)Cl (stereo not drawn) | 9.29% (inactive) | 
CCN(Cc1ccc(Cl)nc1)/C(=C/[N+](=O)[O-])NC | 5.13% (inactive) | 
C[C@H]1C(=O)O[C@@H]2CCN3CC=C(COC(=O)[C@](C)(O)[C@]1(C)O)[C@H]23 | 0.431% (inactive) | 
Oc1c(Br)cc(Br)cc1Br | 1.72% (inactive) | 

Structure (SMILES) | activity, negative = inhibition | Potency
C[C@]12CC[C@H]3[C@@H](CC=C4C[C@@H](O)CC[C@@]43C)[C@@H]1CC[C@@H]2O | 7.39% (inactive) | 
COP(=O)(OC)C(O)C(Cl)(Cl)Cl (stereo not drawn) | -5.02% (inactive) | 
CCN(CC)C(C)C(=O)c1ccccc1 (stereo not drawn) | -0.318% (inactive) | 
COP(=O)(OC)OC=C(Cl)Cl | -6.3% (inactive) | 
CNC(=O)NC(O)C(Cl)(Cl)Cl (stereo not drawn) | -3.23% (inactive) | 
NC(=O)CN1CCCC1=O | -2.33% [at 12.8 µM] (inactive) | 
CCC1(CC)C(=O)NC(=O)NC1=O | 3.22% (inactive) | 
O=c1n(Cl)c(=O)n(Cl)c(=O)n1Cl | 5.26% (inactive) | 
CC(C)C(Br)C(=O)NC(N)=O (stereo not drawn) | -0.946% (inactive) | 
CN(C)C(=S)SSC(=S)N(C)C |  | 4.78 µM (active)
COP(=S)(OC)Oc1ccc(Sc2ccc(OP(=S)(OC)OC)cc2)cc1 | 3.82% (inactive) | 
NCc1cccnc1 | -0.637% (inactive) | 
COc1ccc(C(=O)N2CCCC2=O)cc1 | -12% (inactive) | 
c1ccc2nc(N3CCNCC3)ccc2c1 | -0.664% (inactive) | 
CC(C)(C)OC(=O)c1ncn2c1[C@@H]1CCCN1C(=O)c1c(Br)cccc1-2 | -0.117% (inactive) | 

— PubChem BioAssay (NCATS)
